Measurements published in PMC5540273 (PLoS ONE, 2017).

Columns and labels:
Details in all cases: concentration: 1 μM,replicates: in singlicate; n = 1
[1] = system: TNNI3K
[2] = system: T1, TRKA
T1 construct: gene NTRK1

[3] = system: TRKB
[4] = system: T2, TRKC
T2 construct: gene NTRK3

[5] = system: TRPM6
[6] = system: TSSK1B
[7] = system: TSSK3
[8] = system: TTK
[9] = system: TXK
[10] = system: TYK2(JH1domain-catalytic)
[11] = system: TYK2(JH2domain-pseudokinase)
[12] = system: TYRO3
[13] = system: ULK1
[14] = system: ULK2
[15] = system: ULK3
[16] = system: T3, VEGFR2
T3 construct: gene KDR

[17] = system: T4, VPS34
T4 construct: gene PIK3C3

[18] = system: VRK2
[19] = system: WEE1
[20] = system: WEE2
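Note: KINOMEscan kinase panel screen.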

Row | Structure (SMILES) | %Inh [1] [%] | %Inh [2] [%] | %Inh [3] [%] | %Inh [4] [%] | %Inh [5] [%] | %Inh [6] [%] | %Inh [7] [%] | %Inh [8] [%] | %Inh [9] [%] | %Inh [10] [%] | %Inh [11] [%] | %Inh [12] [%] | %Inh [13] [%] | %Inh [14] [%] | %Inh [15] [%] | %Inh [16] [%] | %Inh [17] [%] | %Inh [18] [%] | %Inh [19] [%] | %Inh [20] [%]
1 | Cc1ccc(C(=O)Nc2ccc(Oc3ccc4nc(NC(=O)C5CC5)cn4c3)c(F)c2)c(=O)n1-c1ccccc1 | 24 | 100 | 99.9 | 99 | 0 | 12 | 0 | 17 | 76 | 20 | 0 | 81 | 0 | 0 | 7 | 99.1 | 43 | 0 | 0 | 0
2 | CC(C)S(=O)(=O)N1CCN(Cc2ccc3c(c2)nc(NC(=O)c2ccsc2)n3C[C@H](O)c2ccccc2)CC1 [GW635815] | 8 | 100 | 94.2 | 95.5 | 18 | 5 | 16 | 29 | 0 | 66 | 8 | 31 | 82 | 60 | 92.1 | 3 | 18 | 11 | 29 | 6
3 | COc1cccc(C2=C(Nc3cccc(Cl)c3)C(=O)NC2=O)c1 [SB-341556] | 14 | 0 | 36 | 19 | 0 | 16 | 6 | 13 | 1 | 14 | 46 | 21 | 42 | 7 | 12 | 0 | 0 | 0 | 5 | 0
4 | C[C@@H]1CCN(C(=O)N2CCCC2)C[C@@H]1N(C)c1ncnc2[nH]ccc12 | 18 | 85 | 55 | 26 | 4 | 5 | 4 | 89 | 4 | 100 | 0 | 0 | 36 | 46 | 70 | 49 | 0 | 0 | 0 | 0
5 | CC(=O)c1c(-c2ccncc2)[nH]c(-c2ccncc2)c1C [GW493036] | 0 | 0 | 0 | 0 | 33 | 34 | 13 | 3 | 35 | 42 | 90 | 0 | 3 | 0 | 10 | 0 | 50 | 55 | 17 | 0
6 | Cn1ccc2ncnc(Oc3ccc(NC(=O)Nc4cncc(C(F)(F)F)c4)c(Cl)c3)c21 | 61 | 51 | 55 | 88 | 0 | 0 | 0 | 0 | 0 | 0 | 0 | 0 | 0 | 0 | 99.9 | 98.5 | 0 | 0 | 0 | 7
7 | Cc1nnc(-c2ccc3occ(-c4ccc(S(C)=O)cc4)c3n2)o1 (centres unmarked) | 0 | 0 | 0 | 0 | 0 | 0 | 0 | 8 | 0 | 0 | 0 | 0 | 0 | 0 | 0 | 0 | 17 | 0 | 0 | 21
8 | Cn1ccc2ncnc(Oc3ccc(NC(=O)Nc4cnn(C(C)(C)C)c4)c(Cl)c3)c21 | 54 | 39 | 56 | 82 | 0 | 0 | 7 | 4 | 0 | 0 | 3 | 0 | 0 | 7 | 0 | 99.1 | 16 | 0 | 0 | 5
9 | Cn1ccc2ncnc(Oc3ccc(NC(=O)Nc4cccc(C(F)(F)F)c4)c(Cl)c3)c21 | 87 | 53 | 84 | 84 | 0 | 0 | 0 | 25 | 0 | 0 | 0 | 0 | 0 | 0 | 1 | 98.2 | 0 | 0 | 3 | 9
10 | CN(c1ccc2c(c1)nc(NCc1ccc(F)cc1)n2C)c1ccnc(Nc2ccc(CS(C)(=O)=O)cc2)n1.Cl [GW813244] | 11 | 0 | 7 | 0 | 24 | 0 | 4 | 0 | 80 | 36 | 12 | 4 | 28 | 13 | 21 | 98.3 | 30 | 6 | 0 | 7
